# Assay results as given in PubChem BioAssay AID2568 (National Center for Advancing Translational Sciences (NCATS), 2010).
# Inconclusive results are not listed. Activity calls are given as the source filed them. Calls follow the shape of the full dose curve.
# Molecular target: Neuropeptide S receptor (Homo sapiens) (UniProt Q6W5P4)
# Experiment: Confirmation Concentration-Response Assay for Antagonists of the Neuropeptide S Receptor: cAMP Signal Transduction, SAR for Probe
# How it was run: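 CHO cells stably expressing NPSR (1200 cells/well, cultured 16–30 h) received compound at up to 46 μM final. They were then stimulated for 60 min at 37 °C with reagent containing 100 nM NPS and RO-201724. cAMP was read by LANCE TR-FRET (665/620 ratio), and IC50 came from Hill-equation fits.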
# Sequence of Neuropeptide S receptor (Homo sapiens) (Q6W5P4 whole entry, looked up): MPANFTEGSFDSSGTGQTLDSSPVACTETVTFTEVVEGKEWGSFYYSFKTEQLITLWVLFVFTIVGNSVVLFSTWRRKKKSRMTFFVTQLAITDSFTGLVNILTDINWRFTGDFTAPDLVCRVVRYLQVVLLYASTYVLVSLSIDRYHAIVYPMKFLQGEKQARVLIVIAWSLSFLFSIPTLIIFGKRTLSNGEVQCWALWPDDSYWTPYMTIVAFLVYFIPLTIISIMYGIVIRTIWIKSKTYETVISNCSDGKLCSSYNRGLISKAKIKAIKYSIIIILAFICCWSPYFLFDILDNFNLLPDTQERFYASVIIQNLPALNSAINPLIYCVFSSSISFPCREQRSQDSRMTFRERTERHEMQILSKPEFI
row,Structure (SMILES),Potency
1,CCOC(=O)c1ccc(-n2cnc3c(c2=N)C(c2cccc(OC)c2)c2c(ccc4ccccc24)O3)cc1 (stereo not given),15.4 µM (active)
2,COc1cccc(C2c3c(ncn(-c4ccc(NC(C)=O)cc4)c3=N)Oc3ccc4ccccc4c32)c1 (stereo not given),19.4 µM (active)
3,COc1cccc(C2c3c(ncn(-c4ccc(C#N)cc4)c3=N)Oc3ccc4ccccc4c32)c1 (stereo not given),15.4 µM (active)
4,O=C(NCc1ccccc1)n1cc(P(=S)(c2ccccc2)c2ccccc2)c2ccccc21,inactive
5,COc1ccc(C2c3ccccc3Oc3ncn(CCN4CCOCC4)c(=N)c32)cc1OC (stereo not given),6.14 µM (active)
